Shown are actives, neighbours in structure and some others; about 11% of the full set was active somewhere.
PNC inhibitor: blocks assembly of the perinucleolar compartment; PC3M PTB-GFP, PNC prevalence imaging, 16 h; hits give low values; activity change (PNC), negative = inhibition, % at 10 µM; actives 3.1% (n = 140,000); AID 2417;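 active means readout at or below -70, meaning at least 70% loss of cells showing the perinucleolar compartment, a nuclear body marking cancer cells; inconclusive means readout between -30 and a set limit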;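 further: plate controls were DMSO wells for no effect and camptothecin positive control wells for full effect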
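Read-out is percentage of cells bearing a perinucleolar compartment, from automated 20x imaging of fixed, Hoechst-stained PC3M PTB-GFP cells. Cells were seeded 4 h, then exposed 16 h to compound (23 nl of library stock) in duplicate plates.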
ALDH1A1 inh: ALDH1A1 (human) enzyme inhibition; P00352; Purified ALDH1A1, NADH fluorescence, propionaldehyde substrate; Potency, µM (titrated, usually from 75.3 µM), for inactives: top-dose activity, negative = inhibition, actives largely listed as inhibitors; actives 7.3% (n = 220,000);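 further: potency means the concentration at half of the fitted maximal effect; plate controls were no enzyme wells and a reference inhibitor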
Target sequence (P00352 whole entry, looked up): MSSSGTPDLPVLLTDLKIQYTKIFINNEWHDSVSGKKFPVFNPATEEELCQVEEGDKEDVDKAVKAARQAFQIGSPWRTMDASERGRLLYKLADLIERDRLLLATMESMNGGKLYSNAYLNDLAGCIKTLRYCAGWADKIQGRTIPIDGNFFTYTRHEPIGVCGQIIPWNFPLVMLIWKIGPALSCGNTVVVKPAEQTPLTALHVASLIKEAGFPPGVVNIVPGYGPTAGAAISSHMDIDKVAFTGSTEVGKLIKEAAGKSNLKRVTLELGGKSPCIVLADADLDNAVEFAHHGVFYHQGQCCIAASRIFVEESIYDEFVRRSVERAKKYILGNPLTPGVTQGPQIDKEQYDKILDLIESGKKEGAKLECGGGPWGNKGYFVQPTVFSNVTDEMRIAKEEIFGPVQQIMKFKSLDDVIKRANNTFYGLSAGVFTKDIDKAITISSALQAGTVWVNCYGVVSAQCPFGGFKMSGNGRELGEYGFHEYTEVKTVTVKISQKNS
HPGD block: inhibitors of human 15-hydroxyprostaglandin dehydrogenase (HPGD) | actives 4.3% (n = 150,000) | purified HPGD, NADH fluorescence kinetic, PGE2 substrate | Potency, µM, for the others: at the highest dose activity change, negative = inhibition, usual class: inhibitors; further: potency means the concentration at half of the fitted maximal effect
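NADH formation kinetics: reaction with 30 uM PGE2 and 1 mM NAD+ (final), 20 nM enzyme, Tris-HCl pH 8 with Tween 20, after 15 min compound preincubation at room temperature. Fluorescence change, last versus first of five reads.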
* hit, by the source's call; u = inconclusive; x = not tested or not shown; [ ] = remark or other dose. Unless noted, the call rests on the fitted dose curve; in most records, active means well fitted inhibition curve with a large enough effect (not every such curve was filed as active); inconclusive means small, poorly fitted or top-dose-only effect, or another doubt; inactive means no such curve, though single readings can be large or run the other way. Unless noted, on the % scale 0 is the no-effect control and ±100 the full control effect.

SMILES	PNC inhibitor	ALDH1A1 inh	HPGD block
c1coc(-c2nc3c([nH]2)CCc2nonc2-3)c1	u	2.8µM*	u
CC(C)(C)c1csc(NC(=O)Cn2cnc3ccccc3c2=O)n1	-25	13µM*	20µM*
NC(=S)NNC(=O)Nc1cccc(Cl)c1	u	-2%	0%
O=C(Cn1nnc(-c2ccc(Cl)cc2)n1)NCCC1=CCCCC1	0	-6%	-1%
CC1=C(C#N)C(c2cn(-c3ccccc3)nc2-c2cccs2)C(C#N)=C(C)N1	-95*	-14%	-6%
NC(=O)c1ccc(N2CCN(c3ccc(O)cc3)CC2)c([N+](=O)[O-])c1	x	16µM*	x
O=C(NCc1ccco1)c1cc2sccc2n1Cc1ccccc1	178	u	16µM*
CC(C)NC(=O)N1CC2(CCN(C(=O)c3cccn3C)CC2)C1	x	9%	-4%
CCn1c(-c2ccccc2Cl)nn(CC(=O)Nc2cc(Cl)ccc2Cl)c1=S	-29	u	-4%
O=C(CNS(=O)(=O)c1ccc(Br)s1)NCC1COc2ccccc2O1 (centres undefined)	-19	0%	-7%
Cc1ccnc(SCC(=O)c2cccc([N+](=O)[O-])c2)n1	-29	32µM*	-19%
CCOc1ccc(-c2c(=O)n(OCc3ccc([N+](=O)[O-])cc3)c3ccccc3[n+]2[O-])cc1	42	20µM*	-19%
Clc1ccc(/C=N/Nc2nn[nH]n2)cc1	-100*	4%	-11%
Cc1ccc(NC(=O)CCNC(=O)c2ccc(Cl)cc2)cc1F	54	3%	-20%
O=C(Nc1ccc(Cc2ccncc2)cc1)C1CC1	u	0%	-25%
CCOc1ccccc1N1CCN(C2=C(NS(=O)(=O)c3cccs3)C(=O)c3ccccc3C2=O)CC1	11	10µM*	-17%
O=C1CCCC=C1[C@H](CCc1ccccc1)OC(=O)c1ccc(Br)cc1	x	13%[13.5 µM]	x
COCCCn1c(SCc2cccc(C(F)(F)F)c2)nc2cc(OC)c(OC)cc2c1=N	-106*	u	u
Cc1ccc(S(=O)(=O)NCCCNc2ccc([N+](=O)[O-])cc2)cc1	x	14µM*	x
Cc1ccc(C(=O)N(CC#N)CC#N)cc1C	x	10%	x
COCCCN1C(=O)/C(=C\c2cccs2)C(C(=O)OC)=C1C	x	-6%	x
Cn1nnc2cc(C(=O)N3CCSCC3)ccc21	20	6%	1.6µM*
O=c1c2cc(Br)ccc2nc(-c2ccc([N+](=O)[O-])cc2)n1O	x	-7%	x
Cc1c(C(=O)c2ccccc2)c2ccccn2c1CCc1ccccn1	x	11µM*	x
COC(=O)CCC(=O)OC1(C)C(=O)C2=CN(C3CC3)C(c3ccc(OC)cc3)=CC2=C(Br)C1=O (centres undefined)	x	u	-7%
SMILES	PNC inhibitor	ALDH1A1 inh	HPGD block
Cc1cccc(C(=O)NC(C(=O)Nc2ccccc2N2CCOCC2)C(C)C)c1 (centres undefined)	x	2%	x
COCCn1c(C)cc(C(=O)CSc2ccc3ccccc3n2)c1C	19	5%	-27%
NS(=O)(=O)c1ccc(CCNC(=O)c2ccccc2F)cc1	23	16%	-13%
C/C(=N/NC(=O)c1cc(-c2ccc(Br)s2)[nH]n1)c1ccco1	x	-11%	x
Cc1ccccc1OCCCC(=O)Nc1ccccc1C(F)(F)F	63	11%	-25%
Nc1cccc(N)c1	x	-5%	-5%
N#Cc1ccc(N2Cc3ccccc3C2=NC(=O)c2cccnc2Cl)cc1	3	u	-20%
O=C(c1nn(Cc2ccccc2)c(=O)c2ccccc12)N1CCN(C/C=C/c2ccccc2)CC1	37	13µM*	-5%
CO/N=C/NC(=O)c1ccc([N+](=O)[O-])c(CS(=O)(=O)c2ccc(Cl)cc2)c1	29	6%	-23%
Cc1ccc(-c2cc(-c3ccccc3)[nH]c(=S)c2C#N)cc1	25	u	-11%
Cc1cc(C)cc(NC(=O)CSc2nnc(CN3CCOCC3)n2C)c1	96	1%	-11%
C=CCNc1nc2c3ccccc3n(C(C)=O)c2s1	-17	28µM*	-3%
CC1Cc2ccccc2N1C(=O)CSc1nnc2n1C(C)(C)Cc1ccccc1-2 (centres undefined)	3	-8%	-1%
Nc1nc(=S)c2[nH]cnc2[nH]1	x	u	35µM*
Cc1ccc(S(=O)(=O)CCC(=O)OCc2ccc(Cl)cc2)cc1	-6	u	-2%
CN(C)S(=O)(=O)c1cccc(NC(=O)COC(=O)c2ccc([N+](=O)[O-])o2)c1	61	20µM*	-12%
Cc1c(C(=O)Nc2ccc(Cl)cc2)c2ccccn2c1CCc1ccncc1	-85*	u	u
Cc1ccccc1C(=O)NC(=S)Nc1sc2c(c1C#N)CCCC2	u	6.3µM*	-24%
Cc1cnc(C(=O)NCC(c2ccccc2)c2ccccc2)cn1	x	-13%	x
COc1ccc(NC(=O)N2CC3(CCN(S(C)(=O)=O)CC3)C2)cc1	x	19%	-2%
O=C(CCSc1ccccc1)NCCSCc1ccco1	-24	11µM*	x
O=C(c1nsc(Cl)c1Cl)N1CCCCC1	33	0%	2.5µM*
COc1cc(O)c2c(=O)cc(-c3ccc(OC)c(-c4c(O)cc(O)c5c(=O)cc(-c6ccc(O)cc6)oc45)c3)oc2c1	x	5%	u
COc1ccccc1NC(=S)N(CCCN1CCOCC1)Cc1cn(C)c2ccccc12	13	9%	-15%
Cc1ccccc1NC(=O)Nc1ccccc1C(N)=O	x	5%	x
SMILES	PNC inhibitor	ALDH1A1 inh	HPGD block
CNC(=O)c1sc(-c2ccccc2)nc1C	-83*	u	u
CC1(C)NC(=O)N(CC(O)Cn2nnc3ccccc32)C1=O (centres undefined)	-30	0%	1%
Cc1c(N=C2NC(=O)/C(=C/c3ccc(O)cc3)S2)c(=O)n(-c2ccccc2)n1C	u	0%	-23%
N#CCCN(CC#Cc1ccccc1)OCc1ccccc1	x	-15%[13.5 µM]	x
O=C(Nc1ccccc1N1CCCCC1)c1cccs1	23	-7%	-3%
Cc1cc(N2CCCC2)n2nc(C)nc2n1	-84*	1%	-9%
COc1cc(C(=O)NC(=S)Nc2ccc(NC(=O)c3ccco3)cc2)cc(OC)c1OC	59	u	-13%
O=C(N/N=C/c1c[nH]c2ccccc12)c1cccc([N+](=O)[O-])c1	95	-6%	-27%
CCCCOc1ccc(-c2cn3ccccc3n2)cc1[N+](=O)[O-]	u	10µM*	-11%
Cn1c(=O)c2c(nc(NCCNc3nc4c(c(=O)n(C)c(=O)n4C)n3C)n2C)n(C)c1=O	x	13%[13.5 µM]	-2%
C=CCN(C(=O)CNC(=O)c1cccs1)C(C(=O)NC1CCCCC1)c1cccnc1 (centres undefined)	x	10%	x
Cc1ccc(C)c(CN2C(=O)C3CCCN3c3ccc(S(=O)(=O)N4CCOCC4)cc32)c1 (centres undefined)	36	u	u
O=C(c1ccco1)N1CCN(S(=O)(=O)c2cccc(C(F)(F)F)c2)CC1	27	0%	-9%
COc1nc(-c2ccc(C)cc2)ccc1-c1noc(-c2ccco2)n1	0	u	u
O=C(Nc1ccc(F)cc1F)NC1CC1	x	2%	x
CCc1c(O)cc(=O)n(-c2ccccc2)c1-c1ccccc1	-2	-8%	-7%
O=C(NCc1ccc(Cl)cc1)c1ccccc1Oc1ccccc1	-22	u	10µM*
Cc1ccc(Cl)cc1NC(=O)Cn1cc2c(n1)CCCC2	5	4%	-10%

Compound activity from PubChem BioAssay.
